# TWEAK Fn14 block – inhibitors of TWEAK-Fn14 signaling, primary screen, luciferase reporter cells, uHTS; TWEAK-stimulated Fn14 reporter cells, luciferase luminescence, 8 h; inhibition, % at 10 µM; 360,000 compounds, 2% hits; AID 1159606, 2016; in the data active means inhibition above about 50%
# HIF-2a inh – HIF-2a reporter inhibitors, primary screen, luminescence, 786-0 RCC cells; 786-0 RCC cells HIF-2a reporter, luciferase luminescence, overnight; inhibition, % at 18.8 µM; 360,000 compounds, 0.72% hits;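 active means inhibition of the luminescence signal of 40% or more relative to plate controls, in a single-dose primary screen at 18.75 µM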
# CF NFkB block – inhibitors of PAF-induced NF-kB signaling, primary screen, cell-based, GFP fluorescence, uHTS | inhibition, % at 5 µM | AID 588850, 2011 | 360,000 compounds, 0.86% hits | KKLEB NF-kB-GFP reporter, GFP fluorescence overnight;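 active means at least 50% inhibition at 5 µM, scaled per plate between neutral and stimulator controls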;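 further: PAF is a Pseudomonas aeruginosa culture filtrate used as stimulus; plate controls were PAF-stimulated DMSO wells for no effect and unstimulated DMSO wells for full effect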
# KKLEB cytotox – cytotoxicity in KKLEB CF airway cells, primary screen, cytotoxicity control for CF NF-kB inhibitor project, cell-based, uHTS, fluorescence assay plates; KKLEB CF airway cells viability, ATPlite luminescence, overnight; active compounds read low; cells stimulated with P. aeruginosa culture filtrate; activity change (cytotoxicity), % at 5 µM; 360,000 compounds, 0.36% hits; AID 602141, 2011;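 active means corrected activity change at or below -50% at 5 µM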
# Peg3 prom inh – Peg3 promoter-driven luciferase inhibitors, primary screen, cell-based, HeLa, luciferase luminescence. HeLa PEG-Prom luciferase reporter, overnight. inhibition, % at 20 µM. 360,000 compounds, 1.7% hits. AID 588405, 2011;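 active means inhibition of at least 50% at 20 µM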
# TROY NFkB inh – inhibitors of TROY-driven NF-kB signaling, primary screen, Q293 LMP1-TROYcd cells, NF-kB luciferase, uHTS; Q293 LMP1-TROYcd NF-kB luciferase reporter, 4 h; inhibition, % at 10 µM; 360,000 compounds, 0.98% hits; AID 1347056, 2019;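 active means compounds whose plate-normalised and pattern-corrected inhibition of the luciferase reporter signal at the single screening dose is 50% or more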
# * hit, by the source's call; . = not tested or not shown; ! = not confirmed by another sample. This is a sample that favours compounds with a hit; in the whole collection about 3.9% have one here.
SMILES,TWEAK Fn14 block,HIF-2a inh,CF NFkB block,KKLEB cytotox,Peg3 prom inh,TROY NFkB inh
CCC(C(=O)Nc1cc(Cl)c(OC)cc1OC)c1ccccc1 (configuration not stated),6.6,3.6,1.8,-3.4,9.8,0.9
Cc1[nH]c2ccccc2c1C(=O)CSc1cccc[n+]1[O-],4.5,14.4,-6.1,3.4,-2.9,2.6
OC(CNCCC(c1ccccc1)c1ccccc1)COc1ccccc1 (configuration not stated),-10.2,12.6,6.9,-11.1,59.6*,0.5
Cc1ccc(N(CC(=O)NCC2CCCO2)C(=O)Cn2nnc(-c3cccs3)n2)cc1 (configuration not stated),7.7,-25.4,0.9,-5.4,-28.4,4.0
O=C(Nc1ccc(N2CCOCC2)cc1)c1cc(-c2ccncc2)nc2ccccc12,-12.9,13.1,-8.5,-13.9,17.5,-3.1
CC(C)(C)/C(O)=C/c1nc2ccccc2[nH]c1=O,75.0*,-13.4,-7.4,-3.4,-23.1,81.5*
CC(C)(C)C(=O)Nc1ccc(-c2cn3ccsc3n2)cc1,74.1*,-21.7,-13.5,-20.3,-21.2,48.2
CCOC(=O)C1CCCN(C(=O)c2[nH]c3ccc(OC)cc3c2C)C1 (configuration not stated),21.3,12.0,-31.4,-2.0,13.5,19.5
COc1cc(Nc2ccccn2)cc(C(=O)Nc2cccc(C(F)(F)F)c2)c1,50.1*!,-89.6,1.7,-8.4,80.9*!,16.7
COc1cc(C)ccc1N(CCCN1C(=O)c2cccc3cccc(c23)C1=O)C(=O)c1cccs1,39.7,12.2,12.9,-5.7,12.0,-13.6
OC(CNCCc1ccc(C(F)(F)F)cc1)COc1cccc2ccccc12 (configuration not stated),4.5,20.7,10.3,-10.1,90.3*,5.4
Cc1cccc(-n2ncc3c(N4CCCc5ccccc54)ncnc32)c1,-10.2,-289.7,8.1,-28.3,-253.7,-0.6
COc1ccc(-n2c(C)cc(C(=O)CCl)c2C)cc1,4.5,40.2*,0.0,-17.0,101.1*,11.4
CCOc1ccc2nc(NC(=O)CN3CCC(n4nnc5cc(F)ccc54)CC3)sc2c1,33.1,-43.9,8.4,-9.6,4.7,57.5*
O=C1c2cccc3cccc(c23)C(=O)N1CC1CCN(CC(O)COc2ccc3ccccc3c2)CC1 (configuration not stated),-26.1,-4.7,20.4,-14.9,100.5*,40.4
CCc1nnc(NC(=O)c2ccc(OC)cc2OC)s1,74.1*,-37.6,-0.4,-1.0,-99.1,22.3
COc1ccc(C/C(C)=N/NC(=S)Nc2ccccc2F)cc1,70.9*,-154.2,-14.4,-1.2,-239.7,78.7*
CCC(CC)NC(=O)c1cc2c(C)nn(Cc3ccccc3Cl)c2s1,74.0*,1.0,9.3,-1.9,43.1,.
COc1ccc(C(=O)/C=C/c2cccc(OCc3ccccc3)c2)cc1CSCC(=O)O,7.5,19.9,-9.4,-18.1,74.9*,25.9
CCN(Cc1ccccc1)C(=O)c1cc(-c2ccc(OC)c(OC)c2)nc2ccccc12,-4.9,10.6,-35.3,-8.1,48.6,-20.4
CCCCOC(=O)c1ccc(NC(=O)Nc2ccc(OC)c(OC)c2)cc1,15.2,-12.4,4.6,8.8,-15.2,1.3
CN(N)c1ccc2c(C(F)(F)F)cc(C(F)(F)F)nc2n1,-33.5,2.3,11.1,2.2,5.5,1.4
CCN1CCc2c(sc(NC(=O)c3cc4ccccc4cc3OC)c2C(N)=O)C1,-15.4,26.1,-15.5,-16.9,109.9*,-12.0
C=CCSc1nc2ccccc2n1S(=O)(=O)c1ccc(Cl)cc1,-5.1,-23.8,3.3,7.1,-15.3,0.6
Cc1cccc(OCc2nnc(SCC(=O)Nc3ncc(C)s3)o2)c1,1.4,3.2,-4.1,-8.0,-12.0,-19.5

# Compound activity deposited in PubChem BioAssay by Sanford-Burnham Center for Chemical Genomics.
